Cruzain inh Det – qHTS Assay for Promiscuous and Specific Inhibitors of Cruzain (with detergent); Cruzipain (Trypanosoma cruzi), P25779; purified cruzain, Z-FR-AMC fluorescence, 0.01% Triton; Potency, µM, actives largely listed as inhibitors; hit rate 0.43% among 200,000; AID 1478, 2009; further: nearly all actives have a fitted effect of over 40% in size
Target sequence (P25779 123-467 limits assumed): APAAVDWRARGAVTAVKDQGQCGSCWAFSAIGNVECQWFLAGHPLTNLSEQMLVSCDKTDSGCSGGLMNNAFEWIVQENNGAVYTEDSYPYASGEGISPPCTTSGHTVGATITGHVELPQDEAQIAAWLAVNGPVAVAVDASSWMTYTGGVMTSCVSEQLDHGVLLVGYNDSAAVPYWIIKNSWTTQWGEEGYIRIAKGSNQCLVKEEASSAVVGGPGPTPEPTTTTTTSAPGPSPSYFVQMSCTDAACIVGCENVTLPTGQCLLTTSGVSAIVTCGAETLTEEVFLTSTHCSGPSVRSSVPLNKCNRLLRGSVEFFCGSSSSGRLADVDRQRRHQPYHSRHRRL
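Cysteine protease activity tested under reducing, mildly acidic conditions (100 mM sodium acetate pH 5.5, 5 mM DTT) plus 0.01% Triton X-100. Cruzain 1.5 nM; substrate Z-FR-AMC 2 uM; 15 min compound preincubation at room temperature.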
Cruzain inh noDet – qHTS Assay for Promiscuous and Specific Inhibitors of Cruzain (without detergent); Cruzipain (Trypanosoma cruzi), P25779; Potency, µM, most hits filed as inhibitors; purified cruzain, Z-FR-AMC fluorescence, no detergent; AID 1476, 2009; hit rate 2.3% among 200,000; further: nearly all actives have a fitted effect of over 40% in size
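Detergent-free condition (0.00005% Triton X-100) in acetate buffer pH 5.5 with DTT. 1.5 nM enzyme and compound were pre-mixed 15 min, then 2 uM Z-FR-AMC substrate added; reaction progress from fluorescence change between first and third reads (60 s).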
Large screens that a line does not name were inactive; ! = not confirmed by another sample. Rows were chosen to be rich in hits. Some 2.5% of all compounds tested hit in one or more screens of this group. The call rests on the fitted dose curve; in most records, active means well fitted curve in the direction sought with a large enough effect; inconclusive means small, poorly fitted or top-dose-only effect, or another doubt; inactive means no such curve, though single readings can be large; an effect the other way counts as inactive or inconclusive.

COc1cc2[nH]c(=O)n(CCCCCC(=O)N3CCN(c4ccc(Cl)cc4)CC3)c(=O)c2cc1OC	none
NC[C@H]1O[C@H](n2cnc3c(N)ncnc32)C[C@@H]1O	none
CCOC(=O)c1c(NC(=O)Cn2nc([N+](=O)[O-])c(Br)c2C)sc2c1CCC(C)C2 (configuration not stated)	Cruzain inh noDet 13µM
COC(=O)c1scc(-c2ccc(C)cc2)c1S(=O)(=O)N1CCN(c2ccc(OC)cc2)CC1	none
Cc1cccc(N2CCN(C(=O)c3ccc(Cl)c(S(=O)(=O)NCc4ccco4)c3)CC2)c1C	none
O=C(COC(=O)c1ccc(-c2nnc(-c3ccccc3)o2)cc1)c1ccccc1	Cruzain inh noDet 7.94µM
O=c1cc2nc(-c3ccccc3F)nc(SCc3ccc(Br)cc3)n2[nH]1	none
CCCCCCNc1nc(NCc2ccco2)nc(OCC)n1	none
O=C(Nc1ccccc1C(F)(F)F)Nc1cccc2ccccc12	Cruzain inh noDet 25.1µM
COCC(=O)N1CCCc2ccccc21	none
CC1CCCN(c2ccc(C(=O)OCn3nnc4ccccc4c3=O)cc2[N+](=O)[O-])C1 (configuration not stated)	Cruzain inh noDet inconclusive
O=C(CSc1nnc(-c2ccco2)o1)c1ccccc1	Cruzain inh noDet 15.8µM
COC(=O)C1=C(C)NC(C)=C(C(=O)OCCNCc2ccccc2)C1c1cccc([N+](=O)[O-])c1 (configuration not stated)	none
O=Nc1c(O)n(Cc2ccc(Cl)cc2)c2ccccc12	none
COc1cccc(CNC(=O)c2cccc(-n3c(C)nc4cccnc43)c2)c1OC	none
COc1ccccc1N1CCN(C(=O)Nc2ccc([N+](=O)[O-])cc2)CC1	none
CCOC(=O)c1c(NC(=O)Cn2cnc3scc(-c4ccc(C)cc4)c3c2=O)sc(C)c1C	Cruzain inh noDet 4µM
CSc1nnc2c(n1)OC=Nc1ccccc1-2	none
Cc1cccc(NC(=O)Cn2cc(C(=O)C3CCCCC3)c3ccccc32)c1C	none
Cc1ccccc1N=Nc1ccc(O)c2ncccc12	Cruzain inh noDet 20µM
O=C(N/N=C/c1c[nH]c2ccccc12)c1cccc([N+](=O)[O-])c1	none
N#Cc1c(NC(=O)COC(=O)C2CC3C=CC2C3)oc(-c2ccccc2)c1-c1ccccc1 (configuration not stated)	Cruzain inh noDet 7.94µM
C/C(=N\Nc1nc(-c2ccc(C)cc2C)cs1)c1cc2ccccc2oc1=O	Cruzain inh noDet inconclusive
O=S(=O)(NCc1ccccc1)c1ccc(S(=O)(=O)N2CCCCC2)cc1	Cruzain inh noDet inconclusive
Fc1ccccc1Nc1nc2ccccc2n2nnnc12	Cruzain inh noDet 25µM
CCOC(=O)c1c(C)oc2ncnc(N3CCN(c4ccccc4)CC3)c12	none
Oc1c(C=C2N=c3ccccc3=N2)sc(=S)n1C1CCCCC1	Cruzain inh noDet 13µM!
COc1ccc2c(c1)C1=NN(/C(C)=C/C(C)=O)C(c3ccc(F)cc3)C1CC2 (configuration not stated)	none
COc1ccccc1CNC(=O)c1ccc2c(c1)N(Cc1cccc(Cl)c1)C(=O)c1ccccc1S2(=O)=O	Cruzain inh noDet inconclusive
CC1=NNC(=S)NCCCN2CCN(CCCNC(=S)NN=C(C)C=NNC(=S)NCCCN3CCN(CCCNC(=S)NN=C1)CC3)CC2	none
CSCCC(NC(=O)c1ccccc1)C(=O)OCC(=O)Nc1ccc(C)c(Cl)c1 (configuration not stated)	Cruzain inh Det 14µM
NC(=S)N=Nc1c(O)[nH]c2ccccc12	Cruzain inh Det inconclusive, Cruzain inh noDet 13µM
Cc1nnc(NC(=O)CSc2nnc3c(n2)[nH]c2ccccc23)s1	none
O=[N+]([O-])c1ccc(N2CCN(S(=O)(=O)c3ccc(Cl)c(Cl)c3)CC2)cc1NCCN1CCOCC1	none
Cc1ccccc1-c1noc(CSc2nc3ccccc3[nH]2)n1	none
O=C(c1ccccc1)N1CCC(c2nc3ccccc3o2)CC1	none
Cc1cccn2c(=O)cc(COc3cccc(NC(=O)c4ccccc4F)c3)nc12	none
Cc1ccc(-n2c(C)cc(/C=N/NC(=O)c3ccncc3)c2C)cc1	none
OCC(CO)(CBr)CBr	none
Cc1ccc(C(=O)Nc2c(C)nc3ccccn3c2=O)cc1	none
Cc1cccc(N2CCN(C(=O)c3cnn(-c4cccc(Cl)c4C)c3C3CCNCC3)CC2)c1C	none
CC(=O)Nc1ccc(NC(=O)c2cnn(-c3ccccc3)c2C2CCN(C(=O)OC(C)(C)C)CC2)cc1	none
COc1cc2c3cc1Oc1c(OC)c(OC)cc4c1[C@@H](Cc1ccc(O)c(c1)Oc1ccc(cc1)C[C@@H]3N(C)CC2)CN(C)C4	none
O=S(=O)(Nc1ccc2oc3c(c2c1)CCCC3)c1cc(Cl)ccc1Cl	Cruzain inh noDet 32µM
CC(C)OC(=O)c1c(NC(=O)c2cnn3c2NC(c2ccccc2)CC3C(F)(F)F)sc2c1CCCC2 (configuration not stated)	Cruzain inh noDet inconclusive
COc1ccc(/C=N/Nc2nc(-c3cccc(S(=O)(=O)N4CCCC4)c3)cs2)cc1OC	none
CSCCC(NC(=O)c1ccc([N+](=O)[O-])cc1Cl)C(=O)OCC(=O)N(C)C (configuration not stated)	none
CC(C)[C@H](NC(=O)OCc1ccccc1)C(=O)NCc1ccccc1	none
Cc1cc(C(=O)OCC(=O)Nc2ccc(F)cc2[N+](=O)[O-])c2ccccc2n1	Cruzain inh noDet 20µM
CCOc1ccc(NC(=O)Cn2cc(S(=O)(=O)N3CCN(c4ccccc4F)CC3)c3ccccc3c2=O)cc1	Cruzain inh noDet 16µM
Cc1nc(NC(=O)c2ccccc2)sc1-c1csc(Nc2ccc(Cl)cc2)n1	Cruzain inh noDet 4µM
CCOC(=O)c1cc(-c2ccccc2)sc1NC(=O)C(C)N1C(=O)NC(C)(c2ccc(Cl)cc2)C1=O (configuration not stated)	Cruzain inh noDet 4µM
CCOc1ccc(C(=O)N/N=C/c2ccccc2[N+](=O)[O-])cc1	none
COc1ccc(/C(N)=N/OC(=O)c2cc(-c3ccccc3)nc3ccccc23)cc1	Cruzain inh noDet 20µM
COCCCn1c(=N)c(C(=O)NCC2CCCO2)cc2c(=O)n3cccc(C)c3nc21 (configuration not stated)	Cruzain inh Det 25µM, Cruzain inh noDet inconclusive
CC(=O)c1cccc(NC(=O)Cn2c(-c3cncs3)nc3ccccc32)c1	none
CCN(Cc1nc(-c2ccc(OC)cc2)oc1C)S(=O)(=O)c1ccc(C)cc1	none
O=C(NCCc1ccccc1)C(=O)NCC(c1cccnc1)N1CCN(c2ccccc2F)CC1 (configuration not stated)	none
C#CCOCCOCCOCCNc1nc(N2CCN(C(=O)[C@H](C)n3cc(CCCN=C(N)N)nn3)CC2)nc(N2CCN(C(=O)[C@H](CCCCN)n3cc(CCCC)nn3)CC2)n1	none
Cc1ccc(S(=O)(=O)c2nc(-c3ccccc3F)oc2NCc2ccccc2)cc1	none
Cc1cccc(N=C2NN=C(c3c(C)[nH]c4ccccc34)CS2)c1	Cruzain inh noDet inconclusive
CCCC1CCC(C2=N/C(=C\c3ccc(OC)c(OC)c3)C(=O)O2)CC1 (configuration not stated)	Cruzain inh Det 1µM, Cruzain inh noDet 2.51µM
CCOC(=O)c1[nH]c2ccc(F)cc2c1NC(=O)Nc1ccccc1OC	Cruzain inh noDet 7.94µM
NC(=O)SCC(=O)Nc1ccc2ncccc2c1	none
CCc1nn2c(=O)cc(COC(=O)c3ccccc3)nc2s1	none
CC(=O)N1CCc2cc(CNS(=O)(=O)c3ccccc3C(F)(F)F)ccc21	none
O=C(Cn1c(=O)oc2cc(S(=O)(=O)NCc3ccccc3)ccc21)NCc1ccc(F)cc1	none
CCc1ccc2oc(-c3cc(N=Cc4cccc(OC)c4O)ccc3O)nc2c1	Cruzain inh noDet 16µM

From PubChem
